In PubChem BioAssay (NCI):
This is part of a sample that, as a whole, favours compounds with a hit. Of some 79,000 tested, about 15% had one in any assay. Active and inactive are the calls of the source. Rule as the data show it: active = growth inhibition above about 70%; inactive = the rest.

Legend:
[1] = NCI Yeast Anticancer Drug Screen. Data for the rad50 strain (AID 155);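 also: 0% = growth of vehicle-only cultures of the same strain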; settings: S. cerevisiae rad50 strain growth inhibition; at 50.0 µM; hits give high values
How it was run: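 DNA repair mutant yeast, compound exposure, growth read-out; inhibition is taken relative to vehicle.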

[2] = NCI Yeast Anticancer Drug Screen. Data for the mec2-1 strain (AID 157); settings: S. cerevisiae mec2-1 strain, at 50.0 µM, hits give high values
How it was run: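 Compounds were applied to mec2-1 yeast cells. Their growth was then compared with that of vehicle-treated cultures to give growth inhibition.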

[3] = NCI Yeast Anticancer Drug Screen. Data for the sgs1 mgt1 strain (AID 161);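 also: 0% = growth of cultures given vehicle only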; settings: S. cerevisiae sgs1 mgt1 strain, at 50.0 µM, hits give high values
How it was run: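 Compounds are added to genetically altered yeast, and growth is compared with cultures given vehicle alone to give percent inhibition.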

[4] = NCI Yeast Anticancer Drug Screen. Data for the cln2 rad14 strain (AID 165);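 also: 0% = growth equal to vehicle treated cultures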; settings: S. cerevisiae cln2 rad14 strain, at 50.0 µM, hits give high values
How it was run: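 Strain: cln2 rad14 yeast, altered in cell cycle control and DNA damage repair. Read-out: growth inhibition vs vehicle.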

[5] = NCI Yeast Anticancer Drug Screen. Data for the bub3 strain (AID 167); settings: S. cerevisiae bub3 mutant strain, at 50.0 µM, hits give high values
How it was run: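 In this screen, a yeast mutant lacking normal mitotic checkpoint function is challenged with compound. Relative growth versus vehicle gives the inhibition value.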

[6] = NCI Yeast Anticancer Drug Screen. Data for the mlh1 rad18 strain (AID 175); settings: S. cerevisiae mlh1 rad18 strain growth inhibition; at 50.0 µM; hits give high values
How it was run: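 A repair-deficient yeast strain is exposed to test compound, and growth is scored relative to vehicle-treated controls.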

Measured: growth inhibition

O=[N+]([O-])c1ccc2nc(/C=C(\O)c3ccccc3)c(/C=C(\O)c3ccc(Cl)cc3)nc2c1
inactive: [1] -10.1% | [2] -28.2% | [3] -52.5% | [4] -66.3% | [5] -62.1% | [6] -31.2%

CCOC(=O)C1=C(C)N(NC(N)=O)C2(O)CCCC(=O)C12C (stereo unspecified)
inactive: [1] 5.35% | [2] -0.45% | [3] 0.65% | [4] -52.2% | [5] -3.8% | [6] 2.2%

COc1ccc2c(c1)C[N+](C)(C)[B-]O2
inactive: [1] -1.6% | [2] -1.55% | [3] 5.45% | [4] -8.65% | [5] 2.1% | [6] 6.75%

CC1(C)CN2C(c3ccccc3)=NN(c3ccccc3)C2(C)C1 (stereo unspecified)
inactive: [1] -5.85% | [2] -18.4% | [3] 20.9% | [4] -23.1% | [5] 50.4% | [6] 6.15%

Nc1ccc(C2NC(=O)Cc3c2ccc2ccccc32)cc1 (stereo unspecified)
inactive: [1] 9.8% | [2] 9.7% | [3] 7.45% | [4] -43.4% | [5] 10.3% | [6] 13.6%

Nc1nc(N)c2c(n1)NCN(OCOc1ccc(Cl)cc1)C2
inactive: [1] -5.05% | [2] -6% | [3] -4.7% | [4] -21.8% | [5] 7.75% | [6] 1.55%

Cc1ccc(S(=O)(=O)OC2C3OC(C)(C)OC3OC2C2CSC(=S)S2)cc1 (stereo unspecified)
inactive: [1] 0.3% | [2] -6.6% | [3] 10.1% | [4] -12.8% | [5] -25.3% | [6] 4%

CCCCNc1ccc([N+](=O)[O-])cc1[N+](=O)[O-]
inactive: [1] 16.2% | [2] -15.4% | [3] 18.4% | [4] 6.55% | [5] 41.9% | [6] -0.6%

NC(N)=Nc1nc2ccc(Cl)cc2[nH]1
inactive: [1] 29.2% | [2] 1% | [3] 22.8% | [4] -4.3% | [5] -11.9% | [6] 11%

OC1OCC(COc2ccc(Cl)cc2)OC1O (stereo unspecified)
inactive: [1] -17.6% | [2] -9.05% | [3] -12.2% | [4] 1.25% | [5] -36.7% | [6] 18.9%

ClCc1c(Cl)c(Cl)c(CCl)c(Cl)c1Cl
inactive: [1] 2.75% | [2] -10.9% | [3] 3.1% | [4] 20.6% | [5] 12.6% | [6] -10.1%

CCCNc1ccc2c(c1)C(O)c1ccccc1-2 (stereo unspecified)
inactive: [1] -4.65% | [2] -5.1% | [3] 5.35% | [4] 2.4% | [5] -4% | [6] -2.95%

CC(=O)Oc1ccc2cc(NC(=O)c3ccccc3)c(=O)oc2c1
inactive: [1] 11.8% | [2] -2.85% | [3] -1.6% | [4] -62.4% | [5] -1.9% | [6] -3.35%

CCN(CC)CCCN1CCc2c([nH]c3ccccc23)C1c1cccnc1 (stereo unspecified)
inactive: [1] -4.2% | [2] -18.4% | [3] -0.3% | [4] 5.9% | [5] -18.1% | [6] -17.4%

CCN(CC)CCN1CC(=O)N2Cc3ccccc3CN2C(=O)C1
inactive: [1] -0.7% | [2] -4.45% | [3] 0.6% | [4] 10.4% | [5] 4.45% | [6] 5.9%

Cc1cc(-c2ccccc2N)nc2ccccc12
inactive: [1] 47.5% | [2] 2.35% | [3] 30.4% | [4] 31.3% | [5] 15.9% | [6] 26.6%

COc1ccc(N/N=C(/c2ccccc2)c2noc(-c3ccccc3)n2)cc1
active: [1] 79.5% | [2] 92.2% | [3] 88.8% | [4] 89.3% | [5] 94.1% | [6] 92.6%

CCOC(=O)/C(=C\c1ccccc1)c1nc2ccccc2[nH]1
inactive: [1] -1.2% | [2] -13.2% | [3] -15.4% | [4] -15.5% | [5] -14.7% | [6] -13.6%

CN(C)Cc1[nH]c2ccccc2c1C(=O)c1ccccc1
inactive: [1] -4.55% | [2] -8.85% | [3] -12.2% | [4] -18.7% | [5] -25.5% | [6] -25.6%

S=C(NNC(=S)Nc1ccccc1Cl)NNc1ccccc1
inactive: [4] 68.2%
active: [1] 80.8% | [2] 82.8% | [3] 93.4% | [5] 82.8% | [6] 88.9%

Cn1c(=O)c2c(nc(CCCCCCCCc3nc4c(c(=O)n(C)c(=O)n4C)n3C)n2C)n(C)c1=O
inactive: [1] -7.5% | [2] 19.9% | [3] -24.8% | [4] -45% | [5] -14.8% | [6] -14.7%

OCC1(c2ccccc2)CCNCC1
inactive: [1] -8.7% | [2] -4.9% | [3] -2.1% | [4] -0.7% | [5] -9.7% | [6] 26.6%

O=C(CCCCCCCCC(=O)OCc1ccccc1)OCc1ccccc1
inactive: [1] 19.2% | [2] 2.55% | [3] 3.85% | [4] -24.2% | [5] 11.2% | [6] 41%

ClCc1ccc(CCc2ccc(CCl)cc2)cc1
inactive: [1] 17.9% | [2] -17.9% | [3] 22.6% | [4] -44.9% | [5] 16.3% | [6] 8.15%

O=C(O)c1cc(=O)[nH]c(=S)[nH]1
inactive: [1] -18.6% | [2] 5.65% | [3] -19.5% | [4] 8.05% | [5] -9.25% | [6] -15.6%

CCc1cc(CN2CCN(CCO)CC2)c(O)c(CN2CCN(CCO)CC2)c1
inactive: [1] 1.5% | [2] 6% | [3] -13.2% | [4] 3% | [5] -0.9% | [6] 9.35%

CC(C)=NNC(=O)Nc1cccc(C)c1C
inactive: [1] 9.35% | [2] 15.2% | [3] -7.2% | [4] -47.3% | [5] -9.85% | [6] -6.7%

O=S(=O)(Nc1ccccc1)c1cc(O)ccc1O
inactive: [1] -3.35% | [2] -11.2% | [3] -9.75% | [4] -12.1% | [5] -26.5% | [6] -9.85%

BrC1CCC(Br)C(Br)CCC1Br (stereo unspecified)
inactive: [1] 46.5% | [2] 54.9% | [3] 55.1% | [4] 31.8% | [5] 60%
active: [6] 70.4%

O=C(O)c1cc(Cl)ccc1-c1ccc(Cl)cc1C(=O)Nc1ccc2c(c1)Cc1cc(Cl)cc(Cl)c1-2
active: [1] 96.2% | [2] 97.5% | [3] 97.8% | [4] 97.2% | [5] 95.6% | [6] 97.3%

CC(C)Sc1nc(NC(=O)N(C)N=O)cc(=O)[nH]1
inactive: [1] -3.4% | [2] -3.45% | [3] 19.6% | [4] 27.5% | [5] -9.95% | [6] -32.1%

Nc1cccc(OCCOc2ccccc2[N+](=O)[O-])c1
inactive: [1] 5% | [2] 26.6% | [3] 28.1% | [4] -4.7% | [5] 29.5% | [6] 18.9%

CC1(C)CC(=O)C(/C=N/C(=S)NCc2ccccc2)=C(O)C1
inactive: [1] -35.4% | [2] -49.1% | [3] -16% | [4] 14.4% | [5] -2.45% | [6] -20.8%

CC(O)CNCC(C)(C)N (stereo unspecified)
inactive: [1] -4.6% | [2] -4.65% | [3] -4.8% | [4] -7.5% | [5] 3.15% | [6] -1.95%

Clc1ccc(NC2=NCCN=C(Nc3ccc(Cl)c(Cl)c3)SS2)cc1Cl
inactive: [1] -26.9% | [2] -21.4% | [3] -14.7% | [4] -14.1% | [5] -28.1% | [6] -33.6%

On1c(-c2ccccc2)c(-c2c(-c3ccccc3)n(O)c3ccccc23)c2ccccc21
inactive: [1] 0% | [2] 6.45% | [3] -4.9% | [4] -24.2% | [5] -7.6% | [6] 15.8%

COC(=O)/C(=N\NC(C)(C)C)C(C(=O)OC)C(=O)C(=O)Nc1cc(Cl)ccc1Cl (stereo unspecified)
inactive: [1] 6.7% | [2] -0.25% | [3] -1.65% | [4] 1% | [5] -24.6% | [6] 8.55%

C=C1C2C[C@@H]3OC4CC5O[C@]6(CC5OC4C(C)C3OC(=O)CC3CC[C@@H]4OC5C7OC8C[C@](CCC9CC(=C)[C@H](CCC(C[C@H]1C)O2)O9)(OC7C4O3)O[C@@H]85)C[C@@H]1O[C@@]2(CC(C)[C@@H]3OC(CC(=O)CCO)C(O)C[C@@H]3O2)CC(C)[C@@H]1O6 (stereo partly specified)
active: [1] 84.5% | [2] 88.5% | [3] 88.6% | [4] 84.5% | [5] 87.5% | [6] 87.3%

O=C(Nc1ccccc1-c1ccccc1)c1cccnc1
inactive: [1] 2.65% | [2] 22.6% | [3] 9.2% | [4] 8.1% | [5] -11.2% | [6] 5.45%

C=C(Cl)/C(=C\Cl)CCC(Cl)C(C)C (stereo unspecified)
inactive: [1] 19.6% | [2] 15.2% | [3] 3.1% | [4] 29.1% | [5] -15.3% | [6] 4.25%

C=C(C)CCC[C@@H](C)C1CCC2(C)[C@@H]3CCC4C(C)(C)[C@@H](O)CC[C@@]45C[C@@]35CC[C@]12C (stereo partly specified)
inactive: [1] 31.1% | [2] 0.45% | [3] 25.4% | [4] 0.5% | [5] 18% | [6] 23.1%
